Several values for one entry are separate records, joined by “and”; a condition that tells them apart may be missing. Identical values can stand only once. About 2,000 (36%) of roughly 5,500 compounds were called active. Not shown: some 18% with an inconclusive outcome. Rule as the data show it: active = normalized growth mostly below about 0.91 (no sharp cut-off); inconclusive = no clear call, values can overlap the other calls; inactive = mostly above about 0.92. The list shows a part of the results.
Assay: chemical genetic growth profiling, strain panel (AID 1159580);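 also: tested at 20 µM; growth read once vehicle control cultures reached saturation at 30 °C; 1 = growth at the plate median or of vehicle wells; lower values mean less growth of the strain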
Settings: S. cerevisiae deletion strains, growth OD
[1] = locus YAL040C, strain CLN3, stronger effect = lower value
[2] = locus YDR363W, strain ESC2, stronger effect = lower value
[3] = locus YER002W, strain NOP16, stronger effect = lower value
[4] = locus YMR307W, strain GAS1, stronger effect = lower value
[5] = locus YNL153C, strain GIM3, stronger effect = lower value
[6] = locus YNL175C, strain NOP13, stronger effect = lower value
[7] = locus YNL197C, strain WHI3, stronger effect = lower value
[8] = locus YNL224C, strain SQS1, stronger effect = lower value
[9] = locus YNL322C, strain KRE1, stronger effect = lower value
[10] = locus YOR083W, strain WHI5 (second series), stronger effect = lower value
[11] = locus YPL241C, strain CIN2, stronger effect = lower value

Measured: normalized growth

CC(=O)NNC(=O)N1Cc2ccccc2Oc2ccc(Cl)cc21
inactive: locus YAL013W, strain DEP1, stronger effect = lower value 1.04 | [1] 1 | locus YCL061C, strain MRC1 (second series), stronger effect = lower value 1.02 | locus YDR150W, strain NUM1, stronger effect = lower value 1.02 | [2] 1.03 | [3] 1 | [4] 0.997 | [5] 1.02 | [6] 0.989 | [7] 1.01 | [8] 0.984 | [9] 1.03 | [10] 1.01 | locus YPL055C, strain LGE1, stronger effect = lower value 1.04 | [11] 1

CN(C)CCCN1c2ccccc2Sc2ccc(Cl)cc21
inactive: [1] 0.992 | locus YBR229C, strain ROT2, stronger effect = lower value 1.01 | locus YCL029C, strain bik1, stronger effect = lower value 1.03 | locus YDL005C, strain med2, stronger effect = lower value 1.01 | locus YDL074C, strain BRE1, stronger effect = lower value 0.87 | locus YDL101C, strain DUN1, stronger effect = lower value 0.992 | locus YDL185W, strain tfp1, stronger effect = lower value 1.01 | locus YDL192W, strain arf1, stronger effect = lower value 1.01 | locus YDR101C, strain arx1, stronger effect = lower value 0.98 | locus YDR137W, strain rgp1, stronger effect = lower value 0.903 | locus YDR318W, strain mcm21, stronger effect = lower value 0.999 | [2] 0.953 | locus YDR388W, stronger effect = lower value 0.98 | locus YDR502C, strain sam2, stronger effect = lower value 0.974 | locus YEL061C, strain CIN8, stronger effect = lower value 0.983 | [3] 0.972 | locus YER110C, stronger effect = lower value 1.04 | locus YER111C, strain swi4, stronger effect = lower value 0.977 | locus YER155C, strain BEM2 (second series), stronger effect = lower value 1.12 | locus YER155C, strain BEM2, stronger effect = lower value 1.02 | locus YER167W, strain BCK2, stronger effect = lower value 1.01 | locus YGL078C, strain dbp3, stronger effect = lower value 1.01 | locus YGL086W, strain mad1, stronger effect = lower value 0.936 | locus YGL240W, strain doc1, stronger effect = lower value 0.92 | locus YGL248W, strain PDE1, stronger effect = lower value 0.994 | locus YGR078C, strain PAC10, stronger effect = lower value 0.889 and 0.997 | locus YGR135W, strain pre9, stronger effect = lower value 0.913 | locus YGR252W, strain gcn5, stronger effect = lower value 0.78 | locus YHR030C, strain SLT2, stronger effect = lower value 0.948 and 0.983 | locus YHR079C, strain IRE1 (second series), stronger effect = lower value 1.01 | locus YHR079C, strain IRE1, stronger effect = lower value 0.984 | locus YHR094C, strain hxt1, stronger effect = lower value 1 | locus YHR129C, strain ARP1, stronger effect = lower value 1 | locus YHR200W, strain rpn10, stronger effect = lower value 1.01 | locus YIL066C, strain RNR3, stronger effect = lower value 0.936 | locus YIL073C, strain SPO22, stronger effect = lower value 0.979 | locus YIL125W, strain kgd1, stronger effect = lower value 1 | locus YIR030C, strain dcg1, stronger effect = lower value 1.02 | locus YJL134W, strain LCB3, stronger effect = lower value 0.998 | locus YJL168C, strain set2, stronger effect = lower value 1.01 | locus YJL187C, strain SWE1 (second series), stronger effect = lower value 0.949 | locus YJR043C, strain POL32, stronger effect = lower value 1.02 | locus YJR066W, strain TOR1, stronger effect = lower value 0.974 | locus YJR075W, strain HOC1, stronger effect = lower value 0.933 | locus YKL009W, strain mrt4, stronger effect = lower value 1.02 | locus YKL068W, stronger effect = lower value 1.01 | locus YKL085W, strain MDH1 (second series), stronger effect = lower value 0.975 | locus YKL085W, strain MDH1, stronger effect = lower value 0.975 | locus YKL190W, strain CNB1, stronger effect = lower value 0.949 | locus YKR001C, strain vps1, stronger effect = lower value 0.919 | locus YLR058C, strain SHM2, stronger effect = lower value 0.986 | locus YLR102C, strain apc9, stronger effect = lower value 1 | locus YLR113W, strain HOG1, stronger effect = lower value 0.982 | locus YLR268W, strain sec22, stronger effect = lower value 1.01 | locus YLR330W, strain CHS5, stronger effect = lower value 1 | locus YLR371W, strain rom2, stronger effect = lower value 1.01 | locus YML016C, strain PPZ1, stronger effect = lower value 1 | locus YML032C, strain rad52, stronger effect = lower value 0.964 | locus YML124C, strain tub3, stronger effect = lower value 1.01 | locus YMR078C, strain ctf18, stronger effect = lower value 1.01 | locus YMR223W, strain ubp8, stronger effect = lower value 0.958 | locus YMR263W, strain SAP30, stronger effect = lower value 0.955 | [4] 1.02 | locus YNL067W, strain RPL9B, stronger effect = lower value 0.993 | [6] 0.967 | locus YNL183C, strain NPR1, stronger effect = lower value 0.917 | [7] 0.98 | [8] 0.984 | locus YNL233W, strain BNI4, stronger effect = lower value 0.937 | locus YNL250W, strain rad50, stronger effect = lower value 1.02 | locus YNL271C, strain bni1, stronger effect = lower value 1.01 | locus YNL298W, strain CLA4, stronger effect = lower value 1.02 | locus YNL307C, strain MCK1, stronger effect = lower value 1.01 | locus YNL322C, strain KRE1 (second series), stronger effect = lower value 1.07 | [9] 0.974 | locus YNR052C, strain pop2, stronger effect = lower value 0.94 | locus YOL006C, strain TOP1, stronger effect = lower value 0.733 | locus YOL012C, strain htz1 0.856 | locus YOL147C, strain pex11, stronger effect = lower value 1.02 | locus YOR061W, strain CKA2, stronger effect = lower value 0.948 | locus YOR069W, strain VPS5, stronger effect = lower value 1 | [10] 0.935 | locus YOR136W, strain idh2, stronger effect = lower value 1.03 | locus YOR144C, strain elg1, stronger effect = lower value 1.01 | locus YOR184W, strain ser1, stronger effect = lower value 1.04 | locus YOR231W, strain MKK1, stronger effect = lower value 0.986 | locus YOR316C, strain cot1, stronger effect = lower value 1 | [11] 0.988 and 0.985 | locus YPL256C, strain CLN2, stronger effect = lower value 0.97 | locus YPR119W, strain clb2, stronger effect = lower value 1.01 | locus YPR141C, strain kar3, stronger effect = lower value 1.02 | locus YPR163C, strain tif3, stronger effect = lower value 0.988 | locus YPR167C, strain met16, stronger effect = lower value 1.02 | strain wtn01, stronger effect = lower value 0.969
active: locus YAL021C, strain ccr4, stronger effect = lower value 0.0773 | locus YAL026C, strain drs2, stronger effect = lower value 0.0621 | locus YAL030W, strain snc1, stronger effect = lower value 0.0722 | locus YBL061C, strain skt5, stronger effect = lower value 0.0759 | locus YBR009C, strain hhf1, stronger effect = lower value 0.0662 | locus YBR021W, strain FUR4, stronger effect = lower value 0.612 | locus YBR023C, strain chs3, stronger effect = lower value 0.0864 | locus YBR171W, strain sec66, stronger effect = lower value 0.351 | locus YBR231C, strain swc5, stronger effect = lower value 0.0709 | locus YBR279W, strain paf1, stronger effect = lower value 0.165 | locus YCL011C, strain gbp2, stronger effect = lower value 0.068 | locus YCL016C, strain dcc1, stronger effect = lower value 0.165 | locus YCL069W, strain vba3, stronger effect = lower value 0.131 | locus YCR088W, strain abp1, stronger effect = lower value 0.0794 | locus YDL035C, strain GPR1, stronger effect = lower value 0.853 | locus YDL040C, strain nat1, stronger effect = lower value 0.14 | locus YDR001C, strain nth1, stronger effect = lower value 0.119 | locus YDR069C, strain doa4, stronger effect = lower value 0.0779 | locus YDR159W, strain sac3, stronger effect = lower value 0.274 | locus YDR162C, strain NBP2, stronger effect = lower value 0.599 | locus YDR195W, strain ref2 0.155 | locus YDR297W, strain sur2, stronger effect = lower value 0.0894 | locus YDR334W, strain swr1, stronger effect = lower value 0.0746 | locus YDR335W, strain msn5, stronger effect = lower value 0.158 | locus YDR392W, strain spt3, stronger effect = lower value 0.351 | locus YEL003W, strain gim4, stronger effect = lower value 0.0681 | locus YEL037C, strain rad23, stronger effect = lower value 0.0964 | locus YEL061C, strain CIN8 (second series), stronger effect = lower value 0.4 | locus YER015W, strain faa2, stronger effect = lower value 0.111 | locus YER016W, strain bim1, stronger effect = lower value 0.102 | locus YFR010W, strain ubp6, stronger effect = lower value 0.111 | locus YGL167C, strain pmr1, stronger effect = lower value 0.562 | locus YGL173C, strain kem1, stronger effect = lower value 0.501 | locus YGL227W, strain vid30, stronger effect = lower value 0.103 | locus YGL253W, strain hxk2, stronger effect = lower value 0.0994 | locus YHR013C, strain ard1, stronger effect = lower value 0.513 | locus YHR027C, strain rpn1, stronger effect = lower value 0.082 | locus YHR142W, strain chs7, stronger effect = lower value 0.116 | locus YJL092W, strain hpr5, stronger effect = lower value 0.0961 | locus YJL095W, strain BCK1 (second series), stronger effect = lower value 0.0651 | locus YJL115W, strain asf1, stronger effect = lower value 0.183 | locus YJL129C, strain trk1, stronger effect = lower value 0.159 | locus YJL154C, strain vps35, stronger effect = lower value 0.0684 | locus YJL164C, strain tpk1, stronger effect = lower value 0.0728 | locus YJL166W, strain qcr8, stronger effect = lower value 0.0785 | locus YKL160W, strain elf1, stronger effect = lower value 0.229 | locus YKR026C, strain gcn3, stronger effect = lower value 0.151 | locus YKR091W, strain srl3, stronger effect = lower value 0.0828 | locus YLL001W, strain dnm1, stronger effect = lower value 0.11 | locus YLL026W, stronger effect = lower value 0.0697 | locus YLL041C, strain sdh2, stronger effect = lower value 0.0922 | locus YLR027C, strain aat2, stronger effect = lower value 0.0702 | locus YLR039C, strain RIC1, stronger effect = lower value 1.67 [resistant] | locus YLR221C, strain rsa3, stronger effect = lower value 0.11 | locus YLR258W, strain gsy2, stronger effect = lower value 0.0787 | locus YLR262C, strain YPT6 (second series), stronger effect = lower value 0.165 | locus YLR262C, strain YPT6, stronger effect = lower value 1.54 [resistant] | locus YLR320W, strain mms22, stronger effect = lower value 0.181 | locus YLR342W, strain FKS1 (second series), stronger effect = lower value 0.746 | locus YLR342W, strain FKS1, stronger effect = lower value 0.0779 | locus YLR357W, strain rsc2, stronger effect = lower value 0.18 | locus YLR370C, strain arc18, stronger effect = lower value 0.067 | locus YLR384C, strain iki3, stronger effect = lower value 0.102 | locus YLR418C, strain cdc73, stronger effect = lower value 0.804 | locus YML120C, strain ndi1, stronger effect = lower value 0.082 | locus YMR058W, strain fet3, stronger effect = lower value 0.0939 | locus YMR125W, strain sto1, stronger effect = lower value 0.0861 | locus YMR129W, stronger effect = lower value 0.0771 | locus YMR205C, strain PFK2, stronger effect = lower value 0.719 | locus YMR231W, strain pep5, stronger effect = lower value 0.0725 | locus YNL071W, strain lat1, stronger effect = lower value 0.218 | [5] 0.86 and 0.732 | locus YNL209W, strain ssb2, stronger effect = lower value 0.101 | locus YNL248C, strain rpa49, stronger effect = lower value 0.461 | locus YNR049C, strain mso1, stronger effect = lower value 0.0933 | locus YOR001W, strain rrp6, stronger effect = lower value 0.143 | locus YOR070C, strain gyp1, stronger effect = lower value 0.0696 | locus YOR080W, strain dia2, stronger effect = lower value 0.18 | locus YOR083W, strain WHI5, stronger effect = lower value 0.0877 | locus YOR106W, strain vam3, stronger effect = lower value 0.0702 | locus YOR265W, strain rbl2, stronger effect = lower value 0.0766 | locus YOR270C, strain vph1, stronger effect = lower value 0.331 | locus YOR290C, strain snf2, stronger effect = lower value 0.122 | locus YPL051W, strain arl3, stronger effect = lower value 0.229 | locus YPL078C, strain atp4, stronger effect = lower value 0.586 | locus YPL106C, strain sse1, stronger effect = lower value 0.109 | locus YPL240C, strain hsp82, stronger effect = lower value 0.0839
0.739 (active) and 0.979 (inactive): locus YJL095W, strain BCK1, stronger effect = lower value

Reference: PubChem BioAssay AID1159580 (chemical genetic matrix, 2015)
